In the library only some 2.3% were active in any assay of this set; here they are far more common.
TRPV1 ag: activates the human vanilloid receptor TRPV1; Q8NER1; activation, % at 8.33 µM; actives 0.19% (n = 320,000); TRPV1-expressing cells, Fluo-8 calcium influx, agonist mode; in the data active = activation above about 80%; inconclusive = between about 30% and that limit; note: 0% is about no effect
Target sequence (Q8NER1 whole entry, looked up): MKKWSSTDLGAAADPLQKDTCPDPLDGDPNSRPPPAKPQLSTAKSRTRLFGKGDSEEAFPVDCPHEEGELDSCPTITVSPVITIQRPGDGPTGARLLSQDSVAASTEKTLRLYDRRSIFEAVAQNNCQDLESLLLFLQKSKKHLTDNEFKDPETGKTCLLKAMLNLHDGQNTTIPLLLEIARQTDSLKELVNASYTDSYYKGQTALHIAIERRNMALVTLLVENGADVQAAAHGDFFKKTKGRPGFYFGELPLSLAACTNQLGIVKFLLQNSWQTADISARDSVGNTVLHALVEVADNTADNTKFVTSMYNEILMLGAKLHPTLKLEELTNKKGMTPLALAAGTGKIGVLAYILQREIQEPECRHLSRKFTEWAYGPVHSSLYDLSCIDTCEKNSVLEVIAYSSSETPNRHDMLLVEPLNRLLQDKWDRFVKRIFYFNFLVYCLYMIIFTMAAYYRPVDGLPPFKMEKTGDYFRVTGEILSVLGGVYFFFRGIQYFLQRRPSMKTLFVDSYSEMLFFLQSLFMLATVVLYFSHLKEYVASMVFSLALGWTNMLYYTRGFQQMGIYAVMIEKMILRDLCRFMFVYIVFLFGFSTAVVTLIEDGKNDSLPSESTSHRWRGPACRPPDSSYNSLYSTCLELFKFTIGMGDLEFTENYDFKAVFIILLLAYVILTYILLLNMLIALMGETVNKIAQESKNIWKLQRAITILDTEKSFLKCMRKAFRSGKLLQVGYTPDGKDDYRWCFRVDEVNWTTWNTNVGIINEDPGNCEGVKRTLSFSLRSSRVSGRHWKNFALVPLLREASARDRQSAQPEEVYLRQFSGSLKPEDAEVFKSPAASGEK
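Cells expressing TRPV1 were dye-loaded with Fluo-8 and read kinetically: 10 s baseline, 3 min after compound (agonist portion), then 2 min after EC20 capsaicin (allosteric enhancer portion). Calcium-bound dye fluorescence at 480/520 nm.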
ELG1 DNA repair: ELG1-dependent DNA repair inhibition; HEK293T ELG1-luciferase reporter, luminescence, 16 h; DNA damage induced by 5-fluorouridine; Potency, µM (doses to about 46.1 µM), for inactives: at the highest dose activity change, negative = inhibition, usual class: inhibitors; actives 2.3% (n = 330,000); AID 504467; note: potency is the fitted concentration of half-maximal effect; % is set by controls: 0 for no effect and ±100 for the full control effect; nearly all actives have a fitted effect of over 55% in size
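In this reporter screen, reduction of luminescence relative to DMSO vehicle indicated activity. Compounds and 5-fluorouridine were added together to 2,000 cells per well, incubated for 16 hr at 37 °C, then developed with ONE-Glo.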
FUS yeast rescue: suppressors of FUS proteinopathy in yeast; S. cerevisiae FUS-expressing, growth rescue, OD600, 24 h; Potency, µM (doses to about 76.6 µM), most hits filed as activators; actives 0.24% (n = 390,000);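 note: potency is the fitted concentration of half-maximal effect; plate controls were DMSO vehicle for no effect and reference control for full effect; nearly all actives have a fitted effect of over 55% in size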
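Yeast FUS proteinopathy model; galactose-induced FUS (2%), starting OD 0.005. Cpds in dilution series, 24hr, 30C, 99% humidity. Abs 600 nm growth. Pos ctrl CP55940 (top 92uM final); neg ctrl DMSO.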
Giardia kill: kills Giardia lamblia; AID 540267; Giardia lamblia trophozoite viability; actives 0.15% (n = 340,000); activity change, % at 7.66 µM, hits read low; in the data active = activity change below about -80%; inconclusive = between about -30% and that limit;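 note: parasites exposed to compound for two days anaerobically before the ATP read; % is set by controls: 0 for no effect and ±100 for the full control effect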
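Luminescence from cellular ATP indicates surviving trophozoites (100 cells/well) following 48 hrs anaerobic compound treatment at 37 deg C; signal develops 15-30 min at room temperature.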
TRPV1 PAM: human TRPV1 potentiation. Q8NER1. TRPV1-expressing cells, Fluo-8 calcium influx, capsaicin EC20 potentiation. potentiation, % at 8.33 µM. actives 0.02% (n = 320,000); in the data active = potentiation above about 80%; inconclusive = between about 30% and that limit; note: 0% is about no effect
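Fluo-8 calcium influx in TRPV1-expressing cells, kinetic read (ex 480/em 520 nm). Compound added and read 3 min for agonist activity, followed by capsaicin at EC20 final and 2 min further read for enhancement.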
The depositor's hits bear a star; i = inactive; ? = inconclusive; . = not tested or not shown. Unless noted, calls come from the whole dose curve; as a rule, active = well fitted curve in the direction sought with a large enough effect; inconclusive = small, poorly fitted or top-dose-only effect, or another doubt; inactive = no such curve, though single readings can be large; an effect the other way counts as inactive or inconclusive.

SMILES	TRPV1 ag	ELG1 DNA repair	FUS yeast rescue	Giardia kill	TRPV1 PAM
COC(=O)[C@]12C[C@H](CC(=O)NCc3ccc(OC)c(OC)c3)C(=O)N(CCC3=CCCCC3)C1=C[C@H](C1CCCC1)O[C@@H]2C	.	.	14µM*	.	.
CNC(=O)c1ccc(N(Cc2ccccc2C)S(C)(=O)=O)cc1	-2	5%	.	17	-1
CC1(C)CC(NCCN2CCN(C3=CC(=C(C#N)C#N)CC(C)(C)C3)CC2)=CC(=C(C#N)C#N)C1	9	?	i	9	7
COc1cc(-c2nnn(Cc3ccccc3C)n2)cc(OC)c1OC	12	23µM*	i	-8	-4
CCCCC(=O)N1CC(=O)Nc2ccc(F)cc2C1c1ccccc1 (configuration not stated)	-5	-11%	i	21	?
COC(=O)C(CCCCN1C(=O)C2C3C=CC(C3)C2C1=O)N1C(=O)C2C3C=CC(C3)C2C1=O (configuration not stated)	-1	0%	i	34	-5
COc1cccc(CN(Cc2ccco2)S(=O)(=O)c2ccc(S(=O)(=O)NCc3ccccc3)cc2)c1OC	-2	12µM*	i	-12	30
COc1ccccc1C(=O)Nc1nnc(SCc2cc(=O)c3cc(Cl)ccc3[nH]2)s1	.	.	i	.	.
Cc1cc(F)ccc1C(O)c1ncc(-c2ccc3ccccc3c2)[nH]1 (configuration not stated)	.	.	i	.	.
CC(=O)OC1C(N2CCCCC2)c2c(ccc(/C=C/C(=O)N3CCCCC3)c2O)OC1(C)C (configuration not stated)	81*	15%	i	-8	-18
CC(C)c1nc2ccc(C(=O)NCc3ccc(N(C)C)cc3)cc2o1	.	.	i	.	.
CCCCNC(=O)C[C@H]1C[C@@]2(C(=O)OC)C(=C[C@H](C3CCCC3)O[C@@H]2C)N(Cc2cccc3ccccc23)C1=O	.	.	13µM*	.	.
COCCNC(=S)N1CCc2cc(OC)c(OC)cc2C1COc1ccc(C(C)C)cc1 (configuration not stated)	5	9.2µM*	i	2	10
COC(=O)c1cccc(NC(=O)c2cc(OC)c(OC)c(OC)c2Br)c1	-5	12µM*	i	-3	7
C[C@@H]1CN([C@H](C)CO)C(=O)c2cccc(NC(=O)Nc3ccc(F)cc3)c2O[C@H]1CN(C)C(=O)Nc1ccc(C(F)(F)F)cc1	.	6.5µM*	?	43	.
O=c1c(Cl)cc(Cl)nn1-c1ccccc1	-3	23µM*	.	-5	4
CCN(C(=O)COC(=O)c1cncc(Br)c1)C1CCS(=O)(=O)C1 (configuration not stated)	6	4%	i	-8	80*
Cc1ccc(NC(=O)c2ccc(F)c(S(=O)(=O)N3CCOCC3)c2)cc1F	?	-13%	i	-1	-8
O=S(=O)(c1ccc2c(c1)OCO2)N1CCN(c2nc(-c3cccs3)nc3ccccc23)CC1	.	.	.	-18	.
O=C1NC(c2ccccc2)=C(c2nc3ccccc3s2)C(c2ccc(O)cc2)N1 (configuration not stated)	0	-8%	35µM*	-6	4
O=C(NCc1nc2ccccc2[nH]1)C1=C[C@@H](c2ccccc2)C[C@@H](OCc2ccc(CO)cc2)O1	14	-21%	i	0	-3
CNc1ccccc1C(C)(C)c1cc(-c2cccc([N+](=O)[O-])c2)no1	2	1.5µM*	i	11	29
COC(=O)c1ccc(Cn2cc(C(F)(F)F)ccc2=O)cc1	1	5%	i	3	4
COc1ccc(C)cc1NC(=O)CNC(c1ccccc1)c1ccc(C)cc1 (configuration not stated)	?	6.5µM*	i	?	-4
CCc1ccc(CNC(=O)c2nn(C)c3c2CS(=O)(=O)c2ccccc2-3)cc1	1	?	?	6	11
SMILES	TRPV1 ag	ELG1 DNA repair	FUS yeast rescue	Giardia kill	TRPV1 PAM
CC(=O)c1cccc(NC(=S)NCCc2ccc(Cl)cc2)c1	85*	?	i	-11	5
Cc1ccc(Cl)cc1NC(=O)Cn1ncc2c(C)n(Cc3ccccc3F)c(C)c2c1=O	.	.	i	.	.
O=C(Cc1ccccc1)Nc1ccc(NC(=O)C2CC2)nc1	-2	8%	i	-7	-6
O=C1CC(c2nc(-c3ccccc3)no2)CN1c1ccccc1 (configuration not stated)	.	.	i	.	.
CCN(c1cccc2ccccc12)S(=O)(=O)c1cccs1	.	5%	i	2	.
Cc1ccccc1NC(=O)c1ccc(Nc2c([N+](=O)[O-])cc([N+](=O)[O-])c3ccccc23)cc1	0	18µM*	.	-5	-4
NS(=O)(=O)c1ccc(NC(=O)CNC(=O)c2ccc3c(c2)OCO3)cc1	.	10%	i	-6	.
Cc1cc(N2CCCC2)nc(N2C3CCC2CC(O)(c2ccc(F)cc2)C3)n1 (configuration not stated)	5	-10%	.	.	-6
Cc1cccc(OCC(=O)Nc2ccc(N3CCCC3)cc2)c1C	0	-5%	25µM*	6	13
CC(C)(C)c1ccc2c(c1)OC(C(=O)N/N=C\c1ccncc1)CO2 (configuration not stated)	109*	15µM*	i	10	-5
COc1ccc(Cn2c(C(=O)O)c(CNCc3ccco3)c3ccc(OC)cc32)cc1	.	.	i	.	.
O=C(NCCCN1CCN(c2ccc(F)cc2)CC1)C1CCCN(c2ncnc3c2nc2n3CCCCC2)C1 (configuration not stated)	8	?	i	9	-3
Cn1c(=O)c2cc(C(=O)NCCCN3CCN(c4ccccc4F)CC3)sc2c2ccccc21	.	.	i	.	.
Cc1cccc2cc(/C=N/NC(=O)c3ccccc3O)c(Cl)nc12	?	23µM*	.	7	-24
CCN(CC)C(=O)CSc1nc(N)c(C#N)c(-c2cccs2)c1C#N	7	?	i	-11	-2
O=C1C(NS(=O)(=O)c2ccccc2)=C(N2CCN(c3ccc(F)cc3)CC2)C(=O)c2ccccc21	-3	23µM*	i	35	-17
Cc1ccc(NC(=O)CSc2nc3ccccc3c(=O)n2CCCC(=O)N2CCCC2)cc1	2	-18%	i	5	-2
CC(NCC(=O)NC(=O)NCCC1=CCCCC1)c1ccc(S(N)(=O)=O)cc1 (configuration not stated)	.	.	i	-4	.
Cc1ccc(/C=C2\SC(=S)N(CCCC(=O)N3CCOCC3)C2=O)cc1	16	13µM*	i	11	0
O=C(O)c1c(C(=O)N2N=C3/C(=C/c4ccccc4)CCCC3C2c2ccccc2)cccc1[N+](=O)[O-] (configuration not stated)	8	7%	i	2	6
O=C(O)c1cc([N+](=O)[O-])ccc1N1CCC(Cc2ccccc2)CC1	-1	-6%	i	2	0
COc1ccc2nc(SCC(=O)N3CC(=O)Nc4ccccc43)c(C#N)cc2c1	0	16µM*	i	-2	-2
CC(=O)c1ccc(NC(=O)CSc2nc3c(=O)n(C)c(=O)n(C)c3n2C)cc1	.	.	i	.	.
CCN(CC)S(=O)(=O)c1ccc(/C=C/C(=O)Nc2cccc(F)c2)cc1	97*	13µM*	.	3	-11
